Screen size: about 290,000 compounds; about 27,000 (9.3%) were called active. The sample holds actives, similar compounds and a random draw of the others, so the mix is not that of the screen. Values without a mark were called inactive. Cut-off read from the data, not from the text of the source: active = inhibition mostly above about 28% (no sharp cut-off); inactive = mostly below about 43%.
test: A qHTS for Small Molecule Inhibitors of Shiga Toxin; conditions: Vero cells, Shiga toxin protein synthesis inhibition reporter; at 38.7 µM, hits give high values; note: 0% is about no effect

Compound	inhibition
COc1ccc(S(=O)(=O)Nc2cccc3cccnc23)c(N)c1	-26.8%
O=C(CNCc1ccc(F)cc1)Nc1ccccc1-c1ccccc1	-4.12%
CCCCNC(=O)c1ccccc1NC(=O)C1=C(C)OCCS1	1.7%
COc1ccccc1-n1c(SCC(=O)Nc2cccc(C(=O)O)c2)nnc1-c1ccccc1O	6.46%
COc1ccc(CCN(C(=O)COc2ccccc2)c2nc(-c3ccccc3)cs2)cc1OC	-8.73%
N#Cc1c(Cl)nc(-c2cccnc2)nc1-c1ccccc1	-3.23%
COc1ccc(-c2cn[nH]c2-c2ccc(OC)cc2)cc1	-4.19%
COc1ccc(-c2csc(NC(=O)COC(=O)c3ccc(Br)o3)n2)cc1	92.3% (active)
CCCCCN1CC(O)=C(c2nc(-c3ccc(Cl)cc3)cs2)C1=N	23.2%
CN1CCN(Cc2nc3cc(NC(=O)COc4ccc([N+](=O)[O-])cc4)ccc3n2C)CC1	-2.13%
O=S(=O)(c1ccccc1)c1nc(-c2ccccc2)oc1NCCCN1CCOCC1	-13.1%
CC1CCCC(C)N1C(=O)CSc1nnnn1C1CCCC1 (stereo not drawn)	53.7% (active)
COc1ccccc1N1CCC(N2CCN(CC(C)(C)C)C(CCO)C2)CC1 (stereo not drawn)	-5.66%
OCc1ccc(OCCCOc2cccc3cccnc23)cc1	31.7%
CC(CC(=O)O)C(=O)c1ccc(Cl)c([N+](=O)[O-])c1 (stereo not drawn)	-9.51%
CC(NC(=O)c1cc2cc(Cl)ccc2oc1=N)c1ccccc1 (stereo not drawn)	23.9%
CNC(=O)CN1C(=O)NC(c2ccccc2)(c2ccccc2)C1=O	-7.36%
Cc1c(NC(=O)CSCc2ccccc2)cccc1C(=O)O	31.3%
O=C(CN1CCOC1=O)N1CCCC(Nc2ccc(F)c(F)c2)C1 (stereo not drawn)	13.5%
CCC(C)N1C(=O)S/C(=C/c2ccc(Sc3nc4ccccc4[nH]3)o2)C1=O (stereo not drawn)	11.8%
Nc1nnnn1/N=C/c1cc([N+](=O)[O-])ccc1O	19.7%
C[C@H](NC(=O)C1CC(=O)N(c2ccc3c(c2)OCO3)C1)C(=O)NCc1ccco1 (stereo partly drawn)	-4.62%
CN(Cc1ccccc1)CC(O)COc1ccc(CNCc2cc3ccccc3s2)cc1 (stereo not drawn)	-3.31%
CC(=O)N1CCc2cc(S(=O)(=O)NC3CCCCC3)ccc21	-2.55%
Cc1ccc(OCC(=O)Nc2ccccc2C(=O)NC2CC2)cc1C	-4.84%

Compound	inhibition
Cc1cc(C)nc(N/N=C/c2ccc([N+](=O)[O-])o2)n1	12.2%
COC(=O)c1ccc(C(=O)OC)c(NC(=S)N2CCN(c3ccc(F)cc3)CC2)c1	-8.17%
Cc1nc2ccccc2nc1N/N=C/c1ccc(O)cc1O	55.6% (active)
Cc1nc2cc3c(cc2s1)OCO3	13.4%
O=C(OCCN1C(=O)c2ccccc2C1=O)Oc1ccccc1	-2.38%
COC(=O)c1cc(NC(=O)c2cccnc2)ccc1N1CCOCC1	26.8%
O=Cc1c(NCCCN2CCCC2=O)c2ccccc2[nH]c1=O	7.22%
Cc1ccc(C(=O)NNC(=O)OC(C)(C)C)c(Cl)c1	90.5% (active)
Cc1ccc2c(c1)N(CC(=O)N(Cc1ccccn1)Cc1ccco1)C(=O)C(C(C)C)O2 (stereo not drawn)	33.8% (active)
N#CC1=C(N)Oc2c(c(=O)oc3ccccc23)C1c1ccccc1OC(=O)c1cccs1 (stereo not drawn)	-8.1%
O=C(Nc1ccccc1N1CCCC1)c1ccc2ccccc2c1	58.1%
O=C(C1CCC1)N1CCN(c2ccccc2)CC1	-2.3%
Cc1nn(-c2ccccn2)c2c1C(c1ccncc1)C1=C(CC(C)(C)CC1=O)N2 (stereo not drawn)	-3.23%
CC(=O)N[C@@H](C)C(=O)N1CCC(n2nccc2NC(=O)CCCc2ccccc2)CC1	57.5% (active)
COc1ccc2cc(C(=O)C3CCCN(C(=O)c4sc(C)nc4C)C3)ccc2c1 (stereo not drawn)	15.6%
O=[N+]([O-])c1cccc(S(=O)(=O)NCc2ccccn2)c1	-7.29%
CC(=O)N/C(=N/c1nc(C)cc(C)n1)Nc1ccc(F)cc1F	-13.6%
Cc1ccc(NS(=O)(=O)c2cn(C)c(=O)n(C)c2=O)c(C)c1	3.31%
CC1(C)Cc2c(sc(NC(=O)C(=O)NCC3CCCO3)c2C(=O)O)CO1 (stereo not drawn)	-2.38%
CCOC(=O)c1cc(C(=O)Nc2ccc(S(=O)(=O)Nc3ccc(OC)cc3)cc2)nn1C	5.33%
COc1cc2ccccc2cc1C(=O)Nc1nc(C)c(C(C)=O)s1	69.5% (active)
O=C(CSc1nnc(-c2ccco2)n1CC1CCCO1)c1ccccc1 (stereo not drawn)	21.9%
COc1ccc2oc(=N)c(C(=O)Nc3ccc(Br)cc3)cc2c1	14.3%
Cc1c(C(=O)NC(C)C2CC3CCC2C3)cccc1[N+](=O)[O-] (stereo not drawn)	-7.71%
Cc1ccc(-n2c(C)cc(/C=C(\C#N)C(=O)NCC3CCCO3)c2C)cc1 (stereo not drawn)	108% (active)

Compound	inhibition
O=C(c1cc2nc(-c3ccccc3)cc(-c3ccccc3)n2n1)N1CCC2(CC1)OCCO2	10.6%
NC(=O)CCN1CCN(S(=O)(=O)/C=C/c2ccccc2)CC1	3.87%
COc1cc(/C=N/NC(=O)Nc2ccccc2)ccc1OCCOc1ccccc1C	-4.02%
COc1cc(CC(=O)Nc2nc(-c3ccc(F)c(F)c3)cs2)cc(OC)c1OC	-5.98%
O=[N+]([O-])c1ccccc1Nc1ccc(O)cc1	-30.1%
O=C(c1ccc(Oc2ccc(Cl)cc2)c([N+](=O)[O-])c1)N1CCCC1	-5.51%
CCc1cccc(NC(=O)CCCN2C(=O)C(c3ccccc3)Oc3cccnc32)c1 (stereo not drawn)	-2.72%
O=C(/C=C/c1ccc2c(c1)OCO2)NCc1ccc(F)cc1	26.5%
CC(C)c1ccc(NC(=S)NNc2ccc(Cl)c(C(=O)O)c2)cc1	52%
CCOc1ncccc1C(=O)NCCc1ccc(OC)cc1	-6.94%
COc1ccc(NC(=O)N2CCCC(c3nc(-c4ccc(F)cc4)no3)C2)cc1 (stereo not drawn)	96% (active)
Cc1ccc(C(=O)NC(=S)NCc2cccnc2)cc1	56% (active)
O=C(NNC(=O)c1cc2c(s1)CCCC2)c1ccccc1	110% (active)
COCCCn1c(SCC(=O)NC2CCCC2)nnc1-c1ccccc1	-6.72%
CCN(CC)C(=O)c1sc2nc(-c3ccccc3)ccc2c1N	165% (active)
CN(CCO)c1ccc(/C=N/Nc2nncc3ccccc23)cc1	41.9% (active)
NNc1nc2c(Cl)cccc2s1	69.4% (active)
O=C(/C=C/c1ccc(N2CCOCC2)cc1)c1ccccc1	68% (active)
Nc1cccc(CCc2nc3ccccc3[nH]2)c1	91.8% (active)
Cc1cccc(C(=O)NCCCN2CCCC2=O)c1	-5.25%
O=S(=O)(c1ccc(F)cc1)N1CCN=C1SCc1cccc(F)c1	-6%
O=C(/C=C/c1ccc2c(c1)OCO2)NCc1cn2cc(Cl)ccc2n1	21.3%
COc1cccc(C(=O)CC(=O)C(=O)Nc2ccc([N+](=O)[O-])cc2C)c1	4.12%
CCOc1ccc(-n2c(SCC(=O)Nc3cc(C(=O)O)ccc3Cl)nc3ccccc3c2=O)cc1	3.55%
CCC(C(=O)Nc1ccc2c(c1)OCCO2)c1ccccc1 (stereo not drawn)	34.4%

Compound	inhibition
CCCC(=O)n1nc(-c2ccccc2)nc1N	17.2%
COc1ccc(C(=O)NC2CCN(C(=S)Nc3ccccc3)CC2)cc1	-2.02%
Cc1ccc(-c2noc(CSc3nnc(-c4ccccc4)n3C)n2)cc1	-2.98%
CCCCNC(=O)N(O)C1N(/N=C/c2ccccc2O)C(=S)SC1(C)C (stereo not drawn)	34.2% (active)
CCCOC(=O)c1[nH]c2c(c1C)C(=O)CC(c1cccs1)C2 (stereo not drawn)	-12.4%
Cc1cc(C(=O)NNC(=S)NC(C)c2ccccc2)cs1 (stereo not drawn)	8.77%
COC(C(=O)Nc1ccc(C(C)=O)cc1)c1ccccc1 (stereo not drawn)	10.3%
CCOc1ccccc1CN1CCN(C2CCC2)CC1CCO (stereo not drawn)	-4.75%
COc1ccccc1CNC(=O)c1ccc(N(C)S(=O)(=O)c2ccc(C)cc2)cc1	4.41%
COc1cccc(NC(=O)NCCN2CCCCC2)c1	17.6%
CCC(=O)Nc1ccc(C(=O)Nc2cccc(OC)c2)cc1	108% (active)
CC1C(=O)Nc2ccccc2N1C(=O)c1ccc(F)cc1F (stereo not drawn)	26.5%
CCC(C(=O)NC1CCCCC1)N(C(=O)c1snc(C(N)=O)c1N)c1ccc(OC)cc1OC (stereo not drawn)	16.5%
C/C(=N\NC(N)=S)c1ccncc1	-3.77%
CCOc1ccc2nc(Cl)c(C3CC(c4ccccc4)=NN3C(=O)c3cccs3)cc2c1 (stereo not drawn)	-5.57%
COCCCNC(=S)NNC(=O)C(O)(c1ccccc1)c1ccccc1	-12.4%
COc1ccc(CCNC(=O)c2c(C)nn(-c3ccccc3)c2Cl)cc1	15.3%
Cc1nn(-c2ccc([N+](=O)[O-])cc2)c(N)c1-c1ccccc1	86.7% (active)
C=CCn1c(SCC(=O)NCCCO)nc2sc3c(c2c1=O)CCC3	8.99%
CCCc1nn2c(=O)cc(CSCC(=O)Nc3cccc(C)c3)nc2s1	9.11%
COC(=O)c1ccc(NC(=O)c2cc3c(CO)cnc(C)c3oc2=Nc2cccc(C(N)=O)c2)cc1	-1.8%
CCOC(=O)C1CCN(C(=O)COc2cccc3ccccc23)CC1	34.7% (active)
CC(NC(=O)c1ccc(N2CCNCC2)c([N+](=O)[O-])c1)C12CC3CC(CC(C3)C1)C2 (stereo not drawn)	-0.798%

From PubChem BioAssay AID2315 (National Center for Advancing Translational Sciences (NCATS), 2010)
